Source: PubChem BioAssay AID864 (The Scripps Research Institute Molecular Screening Center, 2007)
The list shows a part of the results. The source made the active and inactive calls. No stated cut-off is given here; in the data, active means activation above about 8.4%; inactive means the rest.

Target: Galanin receptor type 2 (Homo sapiens) (UniProt O43603)
Assay: GALR2 agonists, retest of hits, confirmation, cell-based (AID 864);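 further: 0% = buffer-only vehicle wells and 100% = full reference agonist response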
Conditions: GALR2-expressing cells, agonist activation; at 5.6 µM; hits give high values

Sequence of Galanin receptor type 2 (Homo sapiens) (O43603 whole entry, looked up): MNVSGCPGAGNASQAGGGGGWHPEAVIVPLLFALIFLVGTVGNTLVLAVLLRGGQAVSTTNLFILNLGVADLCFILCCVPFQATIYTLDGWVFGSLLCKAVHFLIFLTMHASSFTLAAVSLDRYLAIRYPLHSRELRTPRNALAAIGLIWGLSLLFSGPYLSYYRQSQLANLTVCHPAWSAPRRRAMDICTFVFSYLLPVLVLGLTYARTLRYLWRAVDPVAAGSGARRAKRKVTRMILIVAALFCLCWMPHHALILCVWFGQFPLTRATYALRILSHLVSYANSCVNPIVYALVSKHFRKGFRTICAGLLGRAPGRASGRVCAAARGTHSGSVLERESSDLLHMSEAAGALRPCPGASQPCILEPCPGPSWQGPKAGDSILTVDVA

Which activation does the source give for Cc1cccc(N2C(=O)NC(=O)/C(=C\c3cnn(-c4ccccc4)c3)C2=O)c1 here?
The activation was -0.18% (inactive).
